PubChem BioAssay (EPA / NIEHS)
Active and inactive are the calls of the source. The calls were made as follows: active = hit-call score of the fitted dose curve at least 0.9, where 1 is the maximum; inactive = score below 0.9.

Assays:
Conditions in all cases: mRNA level, 48 h; actives raise or lower the signal
[1] = read-out: Glutathione S-transferase M3 (GSTM3), GSTM3 (gene 2947); experiment: LTEA_HepaRG_GSTM3: Life Technologies and Expression Analysis (LTEA) Assay for Glutathione S-transferase M3 (GSTM3) using HepaRG (AID 2283501)
Outline: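 Expression of GSTM3 is determined by qRT-PCR in human liver HepaRG cells treated 48 h with an 8-point half-log range from 100 uM in 0.5% DMSO.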

[2] = read-out: Heat shock 70 kDa protein 1 (HSPA1A), gene 3303; experiment: LTEA_HepaRG_HSPA1A: Life Technologies and Expression Analysis (LTEA) Assay for Heat shock 70 kDa protein 1 (HSPA1A) using HepaRG (AID 2283502)
Outline: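 Differentiated human HepaRG cells in serum-free induction medium were exposed in duplicate for 48 h to eight concentrations (top 100 uM, half-log steps, 0.5% DMSO). HSPA1A mRNA was quantified by qRT-PCR, normalized to ACTB, GAPDH and POLR2A, and fitted bidirectionally against DMSO.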

[3] = read-out: Hypoxia-inducible factor 1-alpha (Homo sapiens) (UniProt Q16665); experiment: LTEA_HepaRG_HIF1A: Life Technologies and Expression Analysis (LTEA) Assay for Hypoxia-inducible factor 1 (HIF1A) Trancription factor using HepaRG (AID 2283503);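 also: HIF1A transcript by TaqMan qRT-PCR normalized to ACTB GAPDH and POLR2A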
Outline: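 HepaRG, 48 h exposure, 8-pt half-log series from 100 uM, 0.5% DMSO vehicle, duplicates. Readout: HIF1A transcript by qRT-PCR (Fluidigm array), housekeeping-normalised. Bidirectional curve fit vs DMSO baseline.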

[4] = read-out: 3-Hydroxy-3-Methylglutaryl-CoA Synthase 2 (HMGCS2), HMGCS2 (gene 3158); experiment: LTEA_HepaRG_HMGCS2: Life Technologies and Expression Analysis (LTEA) Assay for 3-Hydroxy-3-Methylglutaryl-CoA Synthase 2 (HMGCS2) using HepaRG (AID 2283504)
Outline: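 This steatosis marker was read as HMGCS2 mRNA change in HepaRG cells treated 48 h with up to 100 uM chemical. Normalisation used housekeeping genes; activity in either direction was fitted relative to 0.5% DMSO vehicle.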

HGF (gene 3082) = experiment: LTEA_HepaRG_HGF: Life Technologies and Expression Analysis (LTEA) Assay for Hepatocyte Growth Facto (HGF) using HepaRG (AID 2283505)
Outline: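 Using HepaRG monolayers kept in 0.5% DMSO, chemicals were tested in duplicate over eight half-log concentrations from 100 uM for 48 h. Endpoint: HGF mRNA change relative to DMSO, normalized to ACTB/GAPDH/POLR2A.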

[5] = read-out: Insulin Like Growth Factor 1 (IGF1), IGF1 (gene 3479); experiment: LTEA_HepaRG_IGF1: Life Technologies and Expression Analysis (LTEA) Assay for Insulin Like Growth Factor 1 (IGF1) using HepaRG (AID 2283506)
Outline: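 Differentiated human HepaRG cells were dosed for 48 h in serum-free induction medium with 0.5% DMSO, eight half-log concentrations up to 100 uM, in duplicate. IGF1 mRNA was quantified by qRT-PCR normalized to ACTB, GAPDH, POLR2A; bidirectional fitting versus DMSO.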

[6] = read-out: Intercellular Adhesion Molecule 1 (ICAM1), ICAM1 (gene 3383); experiment: LTEA_HepaRG_ICAM1: Life Technologies and Expression Analysis (LTEA) Assay for Intercellular Adhesion Molecule 1 (ICAM1) using HepaRG (AID 2283507)
Outline: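 Using the human liver line HepaRG, compounds are tested in duplicate over 48 h at concentrations up to 100 uM. Expression is determined by TaqMan qRT-PCR, normalized to endogenous controls, and analysed relative to 0.5% DMSO vehicle.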

[7] = read-out: Interleukin 6 (IL6), IL6 (gene 3569); experiment: LTEA_HepaRG_IL6: Life Technologies and Expression Analysis (LTEA) Assay for Interleukin 6 (IL6) using HepaRG (AID 2283509)
Outline: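 HepaRG cells exposed in duplicate for 48 h to eight half-log concentrations, top 100 uM, in 0.5% DMSO serum-free induction medium. mRNA measured by qRT-PCR, normalized to ACTB, GAPDH and POLR2A. Bidirectional fit versus DMSO.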

[8] = read-out: Interleukin 6 Receptor (IL6R), IL6R (gene 3570); experiment: LTEA_HepaRG_IL6R: Life Technologies and Expression Analysis (LTEA) Assay for Interleukin 6 Receptor (IL6R) using HepaRG (AID 2283510);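 as to AC50: TaqMan qRT-PCR signal normalized to ACTB GAPDH and POLR2A housekeeping genes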
Outline: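 Differentiated human HepaRG cells, plated 48 h then switched to serum-free induction medium, were dosed in duplicate for 48 h at eight half-log concentrations up to 100 uM in 0.5% DMSO. IL6R mRNA quantified by qRT-PCR, normalized to ACTB/GAPDH/POLR2A; bidirectional fit versus DMSO.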

[9] = read-out: Potassium channel subfamily K member 1 (KCNK1), KCNK1 (gene 3775); experiment: LTEA_HepaRG_KCNK1: Life Technologies and Expression Analysis (LTEA) Assay for Potassium channel subfamily K member 1 (KCNK1) using HepaRG (AID 2283511)
Outline: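 Differentiated HepaRG cells, 48 h exposure in serum-free induction medium with 0.5% DMSO; 8 concentrations, half-log from 100 uM, duplicate. KCNK1 mRNA by qRT-PCR, normalized to ACTB, GAPDH, POLR2A; bidirectional fit vs DMSO.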

[10] = read-out: Keratin 19 (KRT19), KRT19 (gene 3880); experiment: LTEA_HepaRG_KRT19: Life Technologies and Expression Analysis (LTEA) Assay for Keratin 19 (KRT19) using HepaRG (AID 2283512)
Outline: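 Readout is qRT-PCR of KRT19 mRNA, normalized to ACTB, GAPDH and POLR2A, from HepaRG cells treated 48 h with eight-point half-log dilutions topping at 100 uM. Activity in either direction is scored relative to 0.5% DMSO vehicle.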

[11] = read-out: JUN Transcription Factor, JUN (gene 3725); experiment: LTEA_HepaRG_JUN: Life Technologies and Expression Analysis (LTEA) Assay for JUN Transcription Factor using HepaRG (AID 2283513)
Outline: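 Differentiated HepaRG cells were exposed to chemicals for 48 h in serum-free induction medium, 8 concentrations from 100 uM in half-log steps, 0.5% DMSO vehicle, in duplicate. JUN mRNA was quantified by TaqMan qRT-PCR, normalized to ACTB, GAPDH, POLR2A.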

[12] = read-out: Lipase C (LIPC), LIPC (gene 3990); experiment: LTEA_HepaRG_LIPC: Life Technologies and Expression Analysis (LTEA) Assay for Lipase C (LIPC) using HepaRG (AID 2283514)
Outline: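 HepaRG cells, 48 h after plating, treated in duplicate for 48 h in serum-free induction medium over 8 half-log concentrations from 100 uM, 0.5% DMSO. LIPC mRNA by TaqMan qRT-PCR normalized to ACTB/GAPDH/POLR2A; bidirectional fit versus DMSO.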

[13] = read-out: Lipoprotein lipase (LPL), LPL (gene 4023); experiment: LTEA_HepaRG_LPL: Life Technologies and Expression Analysis (LTEA) Assay for Lipoprotein lipase (LPL) using HepaRG (AID 2283515)
Outline: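 Differentiated HepaRG cells, plated 48 h, then exposed 48 h in serum-free induction medium to 8 concentrations (top 100 uM, half-log steps) in 0.5% DMSO, duplicate. LPL mRNA measured by qRT-PCR, normalized to ACTB, GAPDH and POLR2A.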

[14] = read-out: MicroRNA 122 (MIR122), gene 406906; experiment: LTEA_HepaRG_MIR122: Life Technologies and Expression Analysis (LTEA) Assay for MicroRNA 122 (MIR122) using HepaRG (AID 2283516); also: the transcript read is the microRNA miR-122
Outline: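 Differentiated human HepaRG cells were exposed 48 h in serum-free induction medium to eight half-log concentrations (top 100 uM, 0.5% DMSO). Transcript level was measured by TaqMan qRT-PCR, normalized to ACTB, GAPDH and POLR2A, and fitted bidirectionally versus DMSO.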

[15] = read-out: matrix metalloproteinase-10 (MMP10), MMP10 (gene 4319); experiment: LTEA_HepaRG_MMP10: Life Technologies and Expression Analysis (LTEA) Assay for matrix metalloproteinase-10 (MMP10) using HepaRG (AID 2283517)
Outline: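 Differentiated HepaRG cells in serum-free induction medium exposed 48 h in duplicate to 8-point half-log series up to 100 uM in 0.5% DMSO. mRNA quantified by qRT-PCR, normalised to ACTB, GAPDH, POLR2A; bidirectional fit versus DMSO.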

MYC, MYC (gene 4609) = experiment: LTEA_HepaRG_MYC: Life Technologies and Expression Analysis (LTEA) Assay for MYC using HepaRG (AID 2283518)
Outline: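 Expression changes were scored by TaqMan qRT-PCR with ACTB, GAPDH and POLR2A normalization. Cultures in serum-free induction medium received duplicate 8-point concentration series, highest 100 uM, for 48 h; DMSO (0.5%) served as baseline.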

[16] = read-out: Paternally Expressed 10 (PEG10), PEG10 (gene 23089); experiment: LTEA_HepaRG_PEG10: Life Technologies and Expression Analysis (LTEA) Assay for Paternally Expressed 10 (PEG10) using HepaRG (AID 2283520)
Outline: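 Differentiated HepaRG cells, plated 48 h then switched to serum-free induction medium, were exposed in duplicate for 48 h to eight half-log concentrations topping at 100 uM in 0.5% DMSO. PEG10 mRNA was quantified by TaqMan qRT-PCR, normalised to ACTB, GAPDH and POLR2A.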

[17] = read-out: Insulin-like growth factor-binding protein 1 (IGFBP1), IGFBP1 (gene 3484); experiment: LTEA_HepaRG_IGFBP1: Life Technologies and Expression Analysis (LTEA) Assay for Insulin-like growth factor-binding protein 1 (IGFBP1) using HepaRG (AID 2283508)
Outline: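 HepaRG, 48 h, 8 conc. (max 100 uM, half-log), duplicates, 0.5% DMSO. Readout: TaqMan qRT-PCR, ACTB/GAPDH/POLR2A normalisation. Fit: bidirectional vs DMSO.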

[18] = read-out: matrix metalloproteinase-3 (MMP3), MMP3 (gene 4314); experiment: LTEA_HepaRG_MMP3: Life Technologies and Expression Analysis (LTEA) Assay for matrix metalloproteinase-3 (MMP3) using HepaRG (AID 2283519)
Outline: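 HepaRG cells (~100,000/well) in serum-free induction medium were dosed in duplicate for 48 h with an 8-point half-log series from 100 uM, 0.5% DMSO. MMP3 mRNA was quantified by Fluidigm TaqMan qRT-PCR, normalized to three housekeeping genes.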

Measured: AC50

Hypoxia-inducible factor 1-alpha (Homo sapiens), sequence (Q16665 whole entry, looked up): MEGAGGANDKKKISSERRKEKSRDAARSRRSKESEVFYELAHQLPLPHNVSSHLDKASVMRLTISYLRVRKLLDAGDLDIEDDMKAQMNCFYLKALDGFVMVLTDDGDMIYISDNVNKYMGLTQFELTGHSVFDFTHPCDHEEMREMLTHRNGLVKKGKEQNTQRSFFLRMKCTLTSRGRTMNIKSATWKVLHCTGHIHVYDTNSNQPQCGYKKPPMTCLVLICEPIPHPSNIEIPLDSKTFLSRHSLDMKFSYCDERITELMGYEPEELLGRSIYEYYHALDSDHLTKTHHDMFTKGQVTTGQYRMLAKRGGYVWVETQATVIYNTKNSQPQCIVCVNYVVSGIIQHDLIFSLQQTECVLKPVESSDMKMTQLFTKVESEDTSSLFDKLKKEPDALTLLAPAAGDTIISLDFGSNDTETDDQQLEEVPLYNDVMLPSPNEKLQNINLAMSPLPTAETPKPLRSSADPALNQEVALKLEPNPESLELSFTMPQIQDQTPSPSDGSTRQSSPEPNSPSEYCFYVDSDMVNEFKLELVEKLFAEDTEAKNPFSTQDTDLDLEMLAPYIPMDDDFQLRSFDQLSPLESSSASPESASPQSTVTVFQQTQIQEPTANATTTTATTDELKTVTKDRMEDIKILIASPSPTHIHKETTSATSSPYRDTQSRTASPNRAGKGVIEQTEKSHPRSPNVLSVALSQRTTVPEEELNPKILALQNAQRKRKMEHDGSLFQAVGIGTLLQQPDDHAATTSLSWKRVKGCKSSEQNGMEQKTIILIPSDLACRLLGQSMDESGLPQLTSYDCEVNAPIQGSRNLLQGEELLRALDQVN

N#Cc1cc(Br)c(O)c(Br)c1
active: [1] 10.7 µM | [2] 10.6 µM | [3] 40 µM | [4] 33.3 µM | HGF (gene 3082) 23.9 µM | [5] 17.4 µM | [6] 69.9 µM | [7] 34.5 µM | [8] 19.4 µM | [10] 25.6 µM | [11] 24.2 µM | [12] 23.5 µM | [14] 14.2 µM | [16] 10.5 µM
inactive: [9] | [13] | [15] | MYC, MYC (gene 4609)

COC(=O)c1ccccc1C(=O)OC
not listed: [17] | [18]
inactive: all other assays above

Cc1cc(Cl)ccc1OCC(=O)O
active: [16] 9.94 µM
not listed: [11]
inactive: all other assays above

O=C(O)COc1nc(Cl)c(Cl)cc1Cl
active: [16] 3.29 µM
not listed: [11] | [18]
inactive: all other assays above

CC(C)(C)c1ccc(CSc2cnn(C(C)(C)C)c(=O)c2Cl)cc1
active: [4] 2.38 µM | [5] 1.88 µM | [6] 2.69 µM | [7] 2.84 µM | [10] 1.58 µM | [12] 2.82 µM | [13] 2.25 µM | [14] 22.8 µM | [15] 18.1 µM | MYC, MYC (gene 4609) 2.84 µM | [16] 1.01 µM
inactive: [1] | [2] | [3] | HGF (gene 3082) | [8] | [9] | [11]

CCON=C(CC)C1=C(O)CC(c2c(C)cc(C)cc2C)CC1=O (centres undefined)
not listed: [11] | [18]
inactive: all other assays above
